KB-3-1 tox – KB-3-1 parental cell cytotoxicity; AID 1347075; Potency, µM (doses to about 46.1 µM), actives largely listed as cytotoxic; KB-3-1 viability, CellTiter-Glo ATP luminescence, 72 h; actives 1.4% (n = 400,000); note: nearly all actives have a fitted effect of over 60% in size
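Cytotoxicity in the drug-sensitive parental line KB-3-1 was scored as loss of CellTiter-Glo luminescence following 72 h incubation with compound. Values come from curve fitting of normalized concentration-response data.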
IL-1B inflam inh – inhibitors of inflammasome signaling (IL-1 beta secretion); activity change, % at 57.5 µM; THP-1 LPS/ATP IL-1B secretion, AlphaLISA, 16 h; stronger effect = lower value; AID 743279; actives 4.7% (n = 360,000); in the data active = activity change below about -50%; inconclusive = mostly about -30% to -49%
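THP-1 cells pretreated 1 hr with compounds (up to 57.5 uM final), then stimulated with LPS (250 ng/mL final) plus ATP (1.25 mM final); secreted IL-1B measured by AlphaLISA after 16 hr, decreased signal indicating inhibition.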
KB-V1 MDR tox – kills drug-selected multidrug resistant KB-V1 cells; Potency, µM (highest dose often 46.1 µM), actives largely listed as cytotoxic; KB-V1 MDR cells viability, CellTiter-Glo, 72 h; actives 3.4% (n = 400,000); AID 1347076; note: nearly all actives have a fitted effect of over 60% in size
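Compound-treated KB-V1 multidrug-resistant cells, 72 h, 37 degrees C; viability by CellTiter-Glo. Fitted qHTS curves give the values.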
MCF10A rereplic – inducers of DNA re-replication in MCF 10A breast cells | MCF 10A DNA re-replication, Hoechst nuclear intensity, 48 h | Potency, µM (series often up to 46.1 µM), actives largely listed as activators | actives 2.9% (n = 350,000) | AID 624296; note: nearly all actives have a fitted effect of over 50% in size
SW480 rerep – induces DNA re-replication in SW480 colon adenocarcinoma cells | SW480 DNA re-replication, Hoechst DNA content imaging, 48 h | Potency, µM (doses to about 46.1 µM), most hits filed as activators | actives 1.8% (n = 340,000) | AID 624297; note: nearly all actives have a fitted effect of over 55% in size
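Treated cells incubate 48 hr (37 C, 5% CO2), are stained 40 min with Hoechst, and nuclear fluorescence is enumerated; a rise in nuclei with high DNA signal marks re-replication.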
Numbers stand for hits; . = inactive; ? = inconclusive; / = no result shown; [ ] = remark or other dose. Most compounds without a hit are left out; they make up all but 9.9% or so of the library. Unless noted, calls come from the whole dose curve; as a rule, active = well fitted curve in the direction sought with a large enough effect; inconclusive = small, poorly fitted or top-dose-only effect, or another doubt; inactive = no such curve, though single readings can be large; an effect the other way counts as inactive or inconclusive.

SMILES	KB-3-1 tox	IL-1B inflam inh	KB-V1 MDR tox	MCF10A rereplic	SW480 rerep
Cc1cc(=O)[nH]c(SCc2csc(-c3ccccc3)n2)n1	.	.	23.1µM	.	.
Cc1[nH]c2ccccc2c1C(=O)C(C)OC(=O)c1ccc([N+](=O)[O-])o1 (stereo unspecified)	?	-62	?	23µM	?
CCn1c(SCC(=O)N2CCCC2)nc2ccccc2c1=O	.	.	6.5µM	.	.
CCOCCCn1c(=NC(C)=O)c(C(=O)OCC)cc2c(=O)n3ccccc3nc21	.	.	.	.	?
Cc1ccc(-c2nnc(N3CCN(C(=O)CN4CCOCC4)CC3)c3ccccc23)cc1	.	.	13µM	.	.
Cc1cccc(N2CCN(C(=O)c3ccc4nc[nH]c4c3)CC2)c1C	.	.	.	.	?
Cc1ccccc1NC1=NC2(CCCC2)N=C(N)N1	?	.	?	?	.
O=C(N/N=C/c1ccccc1Cl)c1[nH]c2ccc(Br)cc2c1-c1ccccc1	?	.	5.8µM	?	?
COc1ccc(CNC(=O)c2ccc3c(c2)CCN3S(=O)(=O)c2ccccc2)cc1	.	/	.	/	/
O=C(NCCc1ccccc1)C(=O)c1c[nH]c2ccccc12	.	.	.	.	.[1.84 µM]
CN(CC(=O)Nc1ccc(Cl)c(Cl)c1)C1CCCCC1	.	.	.	.	.
CC[C@]12c3[nH]c4ccc(OC)cc4c3CCN1C(=O)C(CC(=O)NCCC1=CCCCC1)C[C@@H]2C(=O)N1CCN(C(=O)C2CC2)CC1 (stereo partly specified)	.	.	.	.	.
O=C(Cn1cc([N+](=O)[O-])cn1)NCc1cc2ccccc2[nH]1	.	.	.	.	.
CN(CC(=O)Nc1ccc(OC(F)(F)F)cc1)C(=O)Cc1cccs1	.	.	.	.	.
Cc1cccc(NC(=O)COc2cccc3c2CCN(C)C3=O)c1C	.	.	?	.	.
O=C(Nc1ccc(Cl)cc1)C1CCCN(c2ncnc3c2nc2n3CCCCC2)C1 (stereo unspecified)	?	-59	.	16µM	.
CCN(CC)C(=N)/C(C#N)=N/Nc1ccc(C)cc1	.	-54	.	?	.
O=C(NCC(=O)N1CCN(C(c2ccccc2)c2ccccc2)CC1)c1ccc(Br)o1	?	-73	?	.	.
COc1ccc2nc(SCC(=O)N3CCNC3=O)[nH]c2c1	.	.	.	.	.
Cc1csc(NC(=O)CCCC(=O)c2ccccc2)n1	.	.	.	.	.
NS(=O)(=O)c1ccc(NC(=O)/C=C/c2ccc(S(=O)(=O)NCc3ccco3)cc2)cc1	.	-52	.	.	.
Cc1c(Cl)cccc1NC(=O)CSc1ncnc2c1cnn2CCc1ccccc1	.	.	.	10µM	.[9.22 µM]
Cc1cc(C)c(S(=O)(=O)N2CCCCC2CCNC(=O)C(=O)NC2CC2)c(C)c1 (stereo unspecified)	?	.	?	.	.
O=C(c1cccs1)N1CCN(c2nnc(-c3ccccc3)c3ccccc23)CC1	.	-87.5	?	.	.
Cc1ccc(-c2nc(CS(=O)CC(=O)NCCCN3CCN(Cc4ccccc4)CC3)c(C)o2)cc1 (stereo unspecified)	.	-71.4	.	.	.
SMILES	KB-3-1 tox	IL-1B inflam inh	KB-V1 MDR tox	MCF10A rereplic	SW480 rerep
COc1cc(Cn2c(=O)oc3ccc(C)cc32)ccc1OCCC(C)C	.	/	?	/	/
Cc1ccc2sc(N(CCCN(C)C)C(=O)c3ccc(Br)s3)nc2c1C	?	-101.1	?	13µM	.
COC(=O)c1c(C)sc(-c2c(-c3ccc(OC)c(F)c3)[nH]c3c2c(=O)n(C)c(=O)n3C)c1O	.	/	.	/	/
COc1cc(OC)nc(Nc2nc(C(N)c3ccccc3)cs2)n1 (stereo unspecified)	.	-56	.	/	/
CNc1nc(NC)c2cn[nH]c2n1	.	.	.	.	.
CCOC(=O)C1CCCN(C(=O)c2cccc(S(=O)(=O)N(C)c3c(C)n(C)n(-c4ccccc4)c3=O)c2)C1 (stereo unspecified)	?	.	.	.	?
COCCn1c(SCC(=O)Nc2cccnc2Cl)nc2cc(Cl)ccc2c1=O	.	.	?	.	.
CN1CCN(C(=O)c2ccc(-c3ccc(F)c(F)c3)c3ccoc23)CC1	.	.	.	/	/
COc1ccc(-n2nc3c(N4CCC(C(=O)NCCc5ccccc5C)CC4)nnc(C)c3c2C)cc1	.	-83	.	9.2µM	?
CCN(C)C1CN(Cc2cn(Cc3cccc(C(F)(F)F)c3)nn2)S(=O)(=O)C1 (stereo unspecified)	.	.	?	/	/
CC(=O)NNC(=O)c1[nH]c2ccc(Br)cc2c1-c1ccccc1	.	.	.	.	?
O=C(NCCc1ccccc1F)C1CC(=O)N(c2ccc3c(c2)OCCO3)C1 (stereo unspecified)	.	.	.	/	/
CCOC(=O)c1c(C)c(C(=O)Nc2cc(F)ccc2F)c(C)n1C	10µM	.	2.6µM	10µM	23µM
Fc1ccc(CNc2nc(-c3ccccc3)nc3ccccc23)cc1	.	-62	.	?	.
O=c1[nH]c(C2CCN(S(=O)(=O)c3ccccc3)CC2)nc2c1nnn2Cc1c(F)cccc1Cl	.	.	.	.	.
COc1ccc(/C=N/NC(=O)c2[nH]c3ccc(Br)cc3c2-c2ccccc2)cc1	0.82µM	.	1.03µM	0.206µM	1.16µM
CCCCCCCCCCCCCCCC[n+]1ccc(C)cc1	1.6µM	/	?	/	/
CN[C@@H](C)C(=O)NC[C@H]1O[C@@H](n2cnc3c(N)ncnc32)[C@H](O)[C@@H]1O	.	.	.	.	?
O=C1C(=Cc2ccccn2)CCc2ccccc21	?	-108	?	/	/
CN(C)c1cc[n+](CC(=O)Nc2ccc(Oc3ccccc3)cc2)cc1	16.4µM	-77.0	?	?	.
CC12CCC(C(=O)N3CCc4ccccc43)(CC1=O)C2(C)C (stereo unspecified)	.	.	?	.	.
O=S(=O)(CCN1CCSCC1)c1ccc(Cl)cc1	.	-73	.	?	?
CCOc1ccc(C2C([N+](=O)[O-])=C(C)N(C)C(=O)N2C)cc1OC (stereo unspecified)	.	.	?	?	?
CC1=C(C(=O)Nc2nc3ccccc3s2)C(c2ccco2)C(C#N)=C(SCC(=O)NC2CCCCC2)N1 (stereo unspecified)	.	?	.	15µM	18µM
COc1cc(OC)c(-c2nc3cnccc3n2C)cc1OC	.	.	.	.	.
Cc1ccnc(NC(=O)C2CCN(S(=O)(=O)c3cccc4nonc34)CC2)c1	.	-51	?	.	.
COc1ccc2c(CC(=O)N[C@@H](Cc3ccccc3)C(=O)O)cc(=O)oc2c1	.	.	.	.	.
Cc1ccc(/C=C/C(=O)Nc2sc3c(c2C#N)CCCC3)o1	.	.	.	?	1.2µM
CCCCn1c(-c2csc3c2CCCC3)n[nH]c1=S	.	.	21µM	.	.

Compound activity: PubChem, National Center for Advancing Translational Sciences (NCATS)
